Test results reported in PubChem BioAssay (Tox21).
Results filed as inconclusive are left out. Activity calls are given as the source filed them. Unless noted, the call rests on the fitted dose curve.

How the values were obtained:
[1] = molecular target: Thyrotropin receptor (Homo sapiens) (UniProt P16473); assay: qHTS assay to identify small molecule agonists of the thyroid stimulating hormone receptor (TSHR) signaling pathway (AID 1224843); further: nearly all actives have a fitted effect of over 45% in size
Procedure, shortened: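 HEK293/TSHR, 800 cells/well; cpd 30 min RT; add cAMP-d2 + anti-cAMP-cryptate, 1 h RT; fluorescence read on plate reader. 15-pt titration, n=3.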

[2] = qHTS assay to identify small molecule agonists of the hypoxia (HIF-1) signaling pathway - cell viability counter screen (AID 1224844); further: nearly all actives have a fitted effect of over 50% in size
Procedure, shortened: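 CellTiter-Glo luminescence read-out, 30 min RT, taken in the same wells as the beta-lactamase HRE reporter assay; HRE-bla ME-180 cells, 0.5% dialyzed FBS, 17 hr compound treatment at 37C, 5% CO2.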

[3] = qHTS assay to identify small molecule agonists of H2AX (AID 1224845; active means well fitted activation curve with a large enough effect in the signal ratio in the repeat runs, not every such curve was filed as active; the % refers to the signal ratio)
Procedure, shortened: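 Wild-type CHO-K1 cells, plated overnight, exposed 3hr at 37C to 15 concentrations (0.76% DMSO final). Lysed, then HTRF anti-pH2AX (S139) cryptate and anti-H2AX-d2 antibodies, 24 hr room temperature; 665/620 nm emission read.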

[4] = qHTS assay to identify small molecule agonists of the hypoxia (HIF-1) signaling pathway (AID 1224846; active means well fitted activation curve with a large enough effect in the signal ratio in the repeat runs, not every such curve was filed as active; the % refers to the signal ratio)
Procedure, shortened: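 Beta-lactamase FRET read-out (CCF4-AM substrate) from ME-180 cells carrying an HRE-driven bla reporter, after 17 hrs compound exposure at 37C/5% CO2. Cells were seeded at 2,000 per well in 0.5% dialyzed FBS medium and preincubated 5 hrs.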

[5] = qHTS assay to identify small molecule agonists of H2AX - cell viability counter screen (AID 1224847); further: top concentration of the series differs between compounds; nearly all actives have a fitted effect of over 30% in size
Procedure, shortened: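 Cytotoxicity counter screen in wild-type CHO-K1 cells: a 3 hr compound treatment at 37C across 15 concentrations, followed by CellTiter-Glo luminescence to gauge viable cells.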

[6] = qHTS RealTime-Glo MT Cell Viability Assay in HepG2 cells - 24 hour (AID 1224867; active means well fitted curve in the direction sought with a large enough effect in the repeat runs; an effect the other way counts as inactive or inconclusive; further: nearly all actives have a fitted effect of over 50% in size)
Procedure, shortened: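 Viability was tracked continuously by NanoLuc luminescence from prosubstrate reduced by living HepG2 cells, at successive time points over 40 h of compound exposure. Cells with reagent were preincubated 5 h at 37 °C before compound addition.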

[7] = qHTS RealTime-Glo MT Cell Viability Assay in HEK293 cells - 32 hour (AID 1224868; active means well fitted curve in the direction sought with a large enough effect in the repeat runs; an effect the other way counts as inactive or inconclusive; further: top concentration of the series differs between compounds; nearly all actives have a fitted effect of over 50% in size)
Procedure, shortened: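 Viability tracked continuously by luminescence as live cells reduce a prosubstrate for NanoLuc; HEK293 cells preincubated 5 h, compound-treated at 37 C, and read at 0, 8, 16, 24, 32 and 40 h.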

[8] = A CellTox Green Cytotoxicity Assay to monitor cytotoxicity in HEK293 cells - 0 hour (AID 1224869; active means well fitted curve in the direction sought with a large enough effect in the repeat runs; an effect the other way counts as inactive or inconclusive; further: nearly all actives have a fitted effect of over 50% in size)
Procedure, shortened: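 Read-out: fluorescence of a cell-impermeant cyanine dye staining DNA of dead cells, proportional to cytotoxicity. HEK293, 600 cells/well with reagent, compound (23 nL DMSO) added after 5 h; reads at 0, 8, 16, 24, 32, 40 h.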

[9] = qHTS assay to identify small molecule antagonists of the estrogen related receptor (ERR) signaling pathway from Tox21 library (AID 1224848; active means well fitted curve in the direction sought with a large enough effect in the repeat runs; an effect the other way counts as inactive or inconclusive; further: nearly all actives have a fitted effect of over 50% in size)
Procedure, shortened: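 Compounds dissolved in DMSO are pin-transferred onto ERR reporter cells (2,000 per well) that have settled for 6 h at 37 C. Plates then incubate 18 h at 37 C before ONE-Glo luciferase reagent and a luminescence read 30 min later.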

[10] = qHTS assay to identify small molecule agonists of the estrogen related receptor (ERR) signaling pathway from Tox21 library (AID 1224849); conditions: ERR reporter cell line, ONE-Glo luciferase, 18 h; at 92.4 µM (top of the series) unless noted; further: nearly all actives have a fitted effect of over 15% in size
Procedure, shortened: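 Luminescence readout (ONE-Glo, 30 min RT) after 18 h compound exposure at 37 C of NTP-supplied ERR reporter cells; cells were plated 6 h before compound addition by pin tool.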
On the % scale 0 is the no-effect control and ±100 the full control effect.

Sequence of Thyrotropin receptor (Homo sapiens) (P16473 whole entry, looked up): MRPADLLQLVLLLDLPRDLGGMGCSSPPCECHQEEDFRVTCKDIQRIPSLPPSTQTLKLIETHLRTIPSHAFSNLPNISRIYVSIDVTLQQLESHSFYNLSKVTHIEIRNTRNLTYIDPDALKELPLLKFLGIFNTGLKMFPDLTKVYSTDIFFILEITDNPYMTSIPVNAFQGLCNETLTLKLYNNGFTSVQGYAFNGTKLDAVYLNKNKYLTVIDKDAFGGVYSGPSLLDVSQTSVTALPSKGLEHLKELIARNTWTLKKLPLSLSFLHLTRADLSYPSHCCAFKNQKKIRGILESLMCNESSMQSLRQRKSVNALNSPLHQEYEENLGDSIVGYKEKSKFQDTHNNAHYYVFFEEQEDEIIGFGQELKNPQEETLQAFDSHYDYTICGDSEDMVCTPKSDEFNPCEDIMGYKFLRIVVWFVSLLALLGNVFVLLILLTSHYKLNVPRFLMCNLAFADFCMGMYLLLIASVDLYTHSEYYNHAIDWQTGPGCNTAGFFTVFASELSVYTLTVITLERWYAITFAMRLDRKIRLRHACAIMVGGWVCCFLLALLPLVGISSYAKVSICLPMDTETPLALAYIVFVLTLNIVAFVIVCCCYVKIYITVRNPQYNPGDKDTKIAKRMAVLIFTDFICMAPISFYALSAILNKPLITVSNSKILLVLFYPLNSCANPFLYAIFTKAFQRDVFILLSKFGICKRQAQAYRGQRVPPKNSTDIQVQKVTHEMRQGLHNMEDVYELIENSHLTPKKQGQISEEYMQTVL

CCCCCCC(CCCCCCCCCCC(=O)OCC(COC(C)=O)OC(C)=O)OC(C)=O (stereo not drawn)
inactive: outcome [1] | Potency [2] | outcome [3] | outcome [4] | Potency [5] | outcome [6] | Potency [7] | Potency [8]

CC(=O)NC(Cc1ccccc1)C(=O)O (stereo not drawn)
inactive: outcome [1] | Potency [2] | outcome [3] | outcome [4] | Potency [5] | outcome [6] | Potency [7] | Potency [8]

Nc1nc(F)nc2c1ncn2[C@@H]1O[C@H](CO)[C@@H](O)[C@@H]1O
inactive: outcome [1] | Potency [2] | outcome [3] | outcome [4] | Potency [5] | outcome [6] | Potency [8]

COc1nc(C)nc(N)n1
inactive: outcome [1] | Potency [2] | outcome [3] | outcome [4] | Potency [5] | outcome [6] | Potency [7] | Potency [8]

C=CCOCC(O)CS(=O)(=O)O (stereo not drawn)
inactive: outcome [1] | Potency [2] | outcome [3] | outcome [4] | Potency [5] | outcome [6] | Potency [7] | Potency [8]

CC(C)COC(=O)c1ccccc1O
inactive: outcome [1] | Potency [2] | outcome [3] | outcome [4] | Potency [5] | outcome [6] | Potency [7] | Potency [8]

N#CCc1ccccc1[N+](=O)[O-]
inactive: outcome [1] | Potency [2] | outcome [3] | outcome [4] | Potency [5] | outcome [6] | Potency [7] | Potency [8]

COc1ccc(NC(C)=O)cc1
inactive: outcome [1] | Potency [2] | outcome [3] | outcome [4] | Potency [5] | outcome [6] | Potency [7] | Potency [8]

CCn1cc(C(=O)O)c(=O)c2cc(F)c(N3CCN(C)CC3)cc21
inactive: activation [1] -0.535% [at 19 µM] | activity change, negative = cytotoxicity [2] -1.72% [at 15.8 µM] | activation (H2AX phosphorylation) [3] -0.959% [at 31.6 µM] | activation [4] -0.496% [at 15.8 µM] | activity change, negative = cytotoxicity [5] -2.01% [at 31.6 µM] | activity change, negative = cytotoxicity [6] 0.0471% [at 15.8 µM] | activity change, negative = cytotoxic [7] 4.88% [at 15.8 µM] | cytotoxicity [8] -2.39% [at 15.8 µM]

CC(C=O)Cc1ccc(C(C)C)cc1 (stereo not drawn)
inactive: outcome [1] | Potency [2] | outcome [3] | outcome [4] | Potency [5] | outcome [6] | Potency [7] | Potency [8]

CCC(=O)c1cccc(Cl)c1
inactive: outcome [1] | Potency [2] | outcome [3] | outcome [4] | Potency [5] | outcome [6] | Potency [7] | Potency [8]

CCCCC=O
inactive: outcome [1] | Potency [2] | outcome [3] | outcome [4] | Potency [5] | outcome [6] | Potency [7] | Potency [8]

CCCCCCCCCCCCCCCCCCOCC(O)CO (stereo not drawn)
inactive: outcome [1] | Potency [2] | outcome [3] | outcome [4] | Potency [5] | outcome [6] | Potency [7] | Potency [8]

OCC(CO)(CO)COCC(CO)(CO)CO
inactive: outcome [1] | Potency [2] | outcome [3] | outcome [4] | Potency [5] | outcome [6] | Potency [7] | Potency [8]

C#CC(O)C(CC)CCCC (stereo not drawn)
inactive: outcome [1] | Potency [2] | outcome [3] | outcome [4] | Potency [5] | outcome [6] | Potency [7] | Potency [8]

NC(=S)Nc1cccc2ccccc12
inactive: activation [1] 1.3% [at 8.39 µM] | activity change, negative = cytotoxicity [2] -3.12% [at 6.97 µM] | activation (H2AX phosphorylation) [3] 4.19% [at 14 µM] | activation [4] 1.15% [at 7.01 µM] | activity change, negative = cytotoxicity [5] 1.9% [at 14 µM] | activity change, negative = cytotoxicity [6] 1.73% [at 6.97 µM] | activity change, negative = cytotoxic [7] 15.6% [at 6.97 µM] | cytotoxicity [8] 0.823% [at 6.97 µM]

CCCc1ccccc1O
inactive: outcome [1] | Potency [2] | outcome [3] | outcome [4] | Potency [5] | outcome [6] | Potency [7] | Potency [8]

Cc1ccc(N)cc1[N+](=O)[O-]
inactive: outcome [1] | Potency [2] | outcome [3] | outcome [4] | Potency [5] | outcome [6] | Potency [7] | Potency [8]

CC(C)(C)CC(C)(C)N
inactive: outcome [1] | Potency [2] | outcome [3] | outcome [4] | Potency [5] | outcome [6] | Potency [7] | Potency [8]

CC1=CC(C)C(C=O)C(C)C1 (stereo not drawn)
inactive: outcome [1] | Potency [2] | outcome [3] | outcome [4] | Potency [5] | outcome [6] | Potency [7] | Potency [8]

CC(C)=CC(=O)O
inactive: outcome [1] | Potency [2] | outcome [3] | outcome [4] | Potency [5] | outcome [6] | Potency [7] | Potency [8]

C=CCOc1nc(OCC=C)nc(OCC=C)n1
inactive: outcome [1] | Potency [2] | outcome [3] | outcome [4] | Potency [5] | outcome [6] | Potency [7] | Potency [8]

O=C(O)C1CCC1
inactive: outcome [1] | Potency [2] | outcome [3] | outcome [4] | Potency [5] | outcome [6] | Potency [7] | Potency [8]

CC(C)CCCC(C)CCCC(C)CCCCC(C)CCCC(C)CCCC(C)C (stereo not drawn)
inactive: outcome [1] | Potency [2] | outcome [3] | outcome [4] | Potency [5] | outcome [6] | Potency [7] | Potency [8]

CCCC(C)CO (stereo not drawn)
inactive: outcome [1] | Potency [2] | outcome [3] | outcome [4] | Potency [5] | outcome [6] | Potency [7] | Potency [8]

NC(CS)C(=O)O (stereo not drawn)
inactive: outcome [1] | Potency [2] | outcome [3] | outcome [4] | Potency [5] | outcome [6] | Potency [8]

CCOC(=O)Nc1ccc2c(c1)N(C(=O)CCN1CCOCC1)c1ccccc1S2
inactive: outcome [1] | Potency [2] | outcome [3] | outcome [4] | Potency [5] | outcome [6] | Potency [7] | Potency [8]

CCCCC1CCCCC(=O)O1 (stereo not drawn)
inactive: outcome [1] | Potency [2] | outcome [3] | outcome [4] | Potency [9] | activity change, positive = activation [10] 0.974% | outcome [6] | Potency [7] | Potency [8]
